In PubChem BioAssay (Tox21):
A number with no mark means an inactive call. Inconclusive results are not listed. Entries that show only a call come without a potency. Active and inactive are the calls of the source. Unless noted, calls come from the whole dose curve.

Assays:
[1] = Nuclear factor erythroid 2-related factor 2/antioxidant responsive element (Nrf2/ARE) small molecule agonists: qHTS cell viability counter screen in human keratinocytes (AID 1919968; active = well fitted curve in the direction sought with a large enough effect in the repeat runs; an effect the other way counts as inactive or inconclusive; note: nearly all actives have a fitted effect of over 55% in size)
Procedure, shortened: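 KeratinoSens HaCaT cells, 1,500/well, preincubated 5 h, then exposed to compounds in DMSO for 23 h at 37 C/5% CO2. Viability read as CellTiter-Fluor fluorescence after 1 h, in the same wells as the ARE-luciferase read.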

[2] = Nuclear factor erythroid 2-related factor 2/antioxidant responsive element (Nrf2/ARE) small molecule agonists: luciferase reporter gene qHTS assay in human keratinocytes (AID 1919969); note: nearly all actives have a fitted effect of over 35% in size; note: potency is the fitted concentration of half-maximal effect
[3] = molecular target: Gonadotropin-releasing hormone receptor (Homo sapiens) (UniProt P30968); assay: Human gonadotropin-releasing hormone receptor (GnRHR) small molecule agonists, calcium flux assay in GnRHR-HEK293 cells (AID 1920063); note: nearly all actives have a fitted effect of over 35% in size
Sequence of Gonadotropin-releasing hormone receptor (Homo sapiens) (P30968 whole entry, looked up): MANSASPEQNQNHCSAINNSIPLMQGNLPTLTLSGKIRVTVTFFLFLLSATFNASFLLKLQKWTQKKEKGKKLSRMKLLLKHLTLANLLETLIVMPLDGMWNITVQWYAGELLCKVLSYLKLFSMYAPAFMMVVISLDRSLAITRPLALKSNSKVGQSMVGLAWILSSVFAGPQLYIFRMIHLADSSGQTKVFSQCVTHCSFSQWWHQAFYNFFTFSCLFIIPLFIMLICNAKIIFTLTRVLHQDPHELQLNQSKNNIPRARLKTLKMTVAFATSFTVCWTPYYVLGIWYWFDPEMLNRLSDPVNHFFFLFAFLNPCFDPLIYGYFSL
Procedure, shortened: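 HEK293 cells stably expressing human GnRHR were dye-loaded for 1 h at 37 C. Compound was added in agonist mode and fluorescence (Ex/Em 480/540) recorded kinetically for 3 min. Fifteen concentrations, triplicates.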

[4] = molecular target: KiSS-1 receptor (Homo sapiens) (UniProt Q969F8); assay: Human kisspeptin (KISS1R) small molecule agonists, calcium flux assay in KISS1R-HEK293 cells (AID 1920064; active = well fitted curve in the direction sought with a large enough effect in the repeat runs; an effect the other way counts as inactive or inconclusive)
Sequence of KiSS-1 receptor (Homo sapiens) (Q969F8 whole entry, looked up): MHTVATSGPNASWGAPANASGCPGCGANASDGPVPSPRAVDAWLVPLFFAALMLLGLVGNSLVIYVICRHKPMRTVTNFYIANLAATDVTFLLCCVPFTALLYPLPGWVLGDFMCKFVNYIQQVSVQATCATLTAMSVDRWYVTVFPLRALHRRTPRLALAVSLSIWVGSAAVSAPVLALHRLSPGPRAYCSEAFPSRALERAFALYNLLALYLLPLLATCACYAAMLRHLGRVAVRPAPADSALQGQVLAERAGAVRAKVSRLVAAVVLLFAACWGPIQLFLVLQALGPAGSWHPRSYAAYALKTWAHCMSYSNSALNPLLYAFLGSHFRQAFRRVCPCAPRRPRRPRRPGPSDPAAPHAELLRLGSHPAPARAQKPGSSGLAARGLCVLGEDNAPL
Procedure, shortened: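 HEK293 cells stably expressing human KISS1R were loaded with calcium dye for 1 h at 37 C, then given compound; fluorescence (Ex/Em 480/540) was read kinetically for 3 min. Fifteen concentrations, triplicate.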

[5] = G protein-coupled receptor (GPCR) small molecule agonists, calcium flux assay: HEK293 wild type cell line counter screen (AID 1920065)
Procedure, shortened: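 Wild-type HEK293 cells plated 18 h, loaded with calcium dye 1 h at 37 C, then compounds added in agonist mode (ATP as positive control). Kinetic fluorescence Ex/Em 480/540 recorded 3 min at 1 sec intervals; 15 concentrations, triplicate.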

[6] = p53 small molecule agonists, cell-based qHTS assay with human liver microsomes (AID 1963577);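 note: p53 response element beta-lactamase reporter cells with liver microsomes plus NADPH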
Procedure, shortened: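 With metabolic activation: human liver microsomes (0.5 mg/mL final) plus NADPH (0.5 mg/mL final) added alongside compounds to p53RE-bla cells; 16 h 37 C exposure; beta-lactamase read by LiveBLAzer fluorescence.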

[7] = p53 small molecule agonists, cell-based qHTS assay with rat liver microsomes (AID 1963578)
Procedure, shortened: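 Metabolic activation by rat liver microsomes and NADPH, each 0.5 mg/mL final, added right after compounds to p53RE-bla reporter cells (4,000/well, plated 5 h earlier). 16 h at 37 C, then LiveBLAzer substrate for 2 h at room temperature in the dark; fluorescence read-out.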

[8] = p53 small molecule agonists, cell-based qHTS assay with human liver microsomes: qHTS cell viability counter screen (AID 1963579); note: nearly all actives have a fitted effect of over 45% in size
Procedure, shortened: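 Metabolic activation used human liver microsomes and NADPH, both 0.5 mg/mL final, over 16 hours at 37 C on p53RE-bla cells (4,000/well). Cytotoxicity measured by CellTiter-Glo luminescence, 30 min at room temperature.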

[9] = p53 small molecule agonists, cell-based qHTS assay with rat liver microsomes: qHTS cell viability counter screen (AID 1963580); note: nearly all actives have a fitted effect of over 45% in size
Procedure, shortened: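 HCT-116 p53RE-bla, 4,000 cells/well, 5 h pre-incubation; cpd + rat liver microsomes 0.5 mg/mL + NADPH 0.5 mg/mL (final); 16 h, 37 C; CellTiter-Glo, 30 min RT; luminescence.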

[10] = p53 small molecule agonists, cell-based qHTS assay: qHTS cell viability counter screen (AID 1963581); note: nearly all actives have a fitted effect of over 45% in size
Procedure, shortened: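 p53RE-bla HCT-116 cells, compounds added 5 h after plating and incubated 16 h at 37 C. Cytotoxicity measured in the same wells as intracellular ATP by CellTiter-Glo luminescence after 30 min at room temperature.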

[11] = p53 small molecule agonists, cell-based qHTS assay (AID 1963582; active = well fitted activation curve with a large enough effect in the signal ratio in the repeat runs, not every such curve was filed as active; the % refers to the signal ratio)
Procedure, shortened: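 p53RE-bla reporter cells, compounds added in DMSO after 5 h plating, incubated 16 h at 37 C. Beta-lactamase read via 2 h room-temperature LiveBLAzer B/G FRET substrate, fluorescence intensity.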

[12] = molecular target: 5-hydroxytryptamine receptor 2A (Homo sapiens) (UniProt P28223); assay: 5-hydroxytryptamine receptor 2A (HTR2A) small molecule antagonists, cell-based qHTS assay (AID 1963586); note: nearly all actives have a fitted effect of over 45% in size
Sequence of 5-hydroxytryptamine receptor 2A (Homo sapiens) (P28223 whole entry, looked up): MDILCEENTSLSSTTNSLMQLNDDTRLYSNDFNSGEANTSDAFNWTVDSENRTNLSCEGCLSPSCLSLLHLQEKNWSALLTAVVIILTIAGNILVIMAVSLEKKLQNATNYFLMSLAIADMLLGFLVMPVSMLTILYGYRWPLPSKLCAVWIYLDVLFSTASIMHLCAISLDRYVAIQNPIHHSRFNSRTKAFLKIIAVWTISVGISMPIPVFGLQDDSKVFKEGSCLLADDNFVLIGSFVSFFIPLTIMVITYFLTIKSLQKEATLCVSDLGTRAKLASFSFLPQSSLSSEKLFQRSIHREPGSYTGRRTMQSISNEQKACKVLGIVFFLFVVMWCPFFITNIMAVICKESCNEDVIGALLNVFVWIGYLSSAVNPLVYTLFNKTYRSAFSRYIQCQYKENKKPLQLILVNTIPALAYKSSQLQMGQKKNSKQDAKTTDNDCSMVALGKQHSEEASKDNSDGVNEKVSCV
Procedure, shortened: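 Antagonist-mode intracellular calcium assay: DOI (4 nM) added after 5 min compound pre-incubation at room temperature to dye-loaded HTR2A-CHO cells. Fluorescence followed for 3 min, sampled every second.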

[13] = molecular target: Muscarinic acetylcholine receptor M1 (Homo sapiens) (UniProt P11229); assay: Cholinergic receptor muscarinic 1 (CHRM1) small molecule antagonists, cell-based qHTS assay (AID 1963588); note: nearly all actives have a fitted effect of over 40% in size
Sequence of Muscarinic acetylcholine receptor M1 (Homo sapiens) (P11229 whole entry, looked up): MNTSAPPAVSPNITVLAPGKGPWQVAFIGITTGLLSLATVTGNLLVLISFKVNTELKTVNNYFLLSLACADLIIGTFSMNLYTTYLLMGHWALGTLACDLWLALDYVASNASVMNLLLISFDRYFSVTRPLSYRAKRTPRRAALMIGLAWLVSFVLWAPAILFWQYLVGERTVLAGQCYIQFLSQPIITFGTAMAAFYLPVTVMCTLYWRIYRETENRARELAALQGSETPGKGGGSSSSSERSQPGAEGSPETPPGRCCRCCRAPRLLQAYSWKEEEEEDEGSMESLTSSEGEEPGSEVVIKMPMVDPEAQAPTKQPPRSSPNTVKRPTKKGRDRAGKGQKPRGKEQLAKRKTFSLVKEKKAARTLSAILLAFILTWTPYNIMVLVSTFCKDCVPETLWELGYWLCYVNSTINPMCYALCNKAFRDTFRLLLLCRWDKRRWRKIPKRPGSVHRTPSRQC
Procedure, shortened: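 CHRM1-CHO calcium-flux assay, antagonist mode. Cells were seeded 18 h, dye-loaded 1 h at 37 C and given compound for 5 min at RT, then acetylcholine was added at 50nM. FDSS fluorescence was read 3 min; 15 concentrations, three runs.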

[14] = molecular target: Muscarinic acetylcholine receptor M1 (Homo sapiens) (UniProt P11229); assay: Cholinergic receptor muscarinic 1 (CHRM1) small molecule agonists, cell-based qHTS assay (AID 1963589); note: nearly all actives have a fitted effect of over 35% in size
Procedure, shortened: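 CHO cells stably expressing human CHRM1 were loaded with calcium dye for 1 h at 37 C, then compound was added in agonist mode. Intracellular calcium fluorescence was followed kinetically at 1 s intervals. Fifteen concentrations were tested in three independent runs.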

[15] = cAMP Responsive Elements (CRE) small molecule agonists, cell-based qHTS assay (AID 1963590)
Procedure, shortened: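 CRE-bla HEK 293T cells, 2,000/well in DMEM with 10% dialyzed FBS and 25 mM HEPES, pre-incubated 18 h at 37 C, then exposed to compound 3 h at 37 C. Beta-lactamase reporter read with LiveBLAzer B/G FRET substrate after 2 h at room temperature.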

[16] = cAMP Responsive Elements (CRE) small molecule antagonists, cell-based qHTS assay (AID 1963591; active = well fitted inhibition curve with a large enough effect in the signal ratio in the repeat runs, not every such curve was filed as active; the % refers to the signal ratio)
Procedure, shortened: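 CRE-bla HEK293T cells plated 18 h, then given compound plus NKH477 at 0.25 uM final for 3 h at 37C. Beta-lactamase reporter read with LiveBLAzer B/G FRET substrate after 2 h at room temperature.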

[17] = molecular target: Beta-2 adrenergic receptor (Homo sapiens) (UniProt P07550); assay: Adrenergic beta2 receptor (ADRB2) small molecule antagonists, cell-based qHTS assay (AID 1963592); note: series mostly up to about 92 µM; nearly all actives have a fitted effect of over 50% in size
Sequence of Beta-2 adrenergic receptor (Homo sapiens) (P07550 whole entry, looked up): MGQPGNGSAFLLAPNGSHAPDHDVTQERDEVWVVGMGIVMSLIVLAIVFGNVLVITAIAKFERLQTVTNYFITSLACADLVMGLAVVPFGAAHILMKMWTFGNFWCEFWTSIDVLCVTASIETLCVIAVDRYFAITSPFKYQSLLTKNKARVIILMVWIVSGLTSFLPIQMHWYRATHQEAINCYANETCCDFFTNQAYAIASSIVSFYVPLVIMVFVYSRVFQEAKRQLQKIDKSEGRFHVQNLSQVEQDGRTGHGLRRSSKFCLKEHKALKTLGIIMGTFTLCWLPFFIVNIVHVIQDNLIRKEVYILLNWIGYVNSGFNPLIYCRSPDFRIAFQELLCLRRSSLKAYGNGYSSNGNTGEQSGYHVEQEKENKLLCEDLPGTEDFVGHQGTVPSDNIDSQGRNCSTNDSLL
Procedure, shortened: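 Cells (CHO, stable ADRB2 overexpression) incubated 18-20hr at 37C; compounds added from DMSO; agonist mix (1nM isoproterenol, 100uM IBMX, 25uM Ro-20-1724) added; 0.5hr RT; d2-cAMP and anti-cAMP-cryptate added; 1hr RT; 665/615 nm read.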

[18] = molecular target: D(2) dopamine receptor (Homo sapiens) (UniProt P14416); assay: Dopamine D2 receptor (DRD2) small molecule antagonists, cell-based qHTS assay (AID 1963595; active = well fitted inhibition curve with a large enough effect in the signal ratio in the repeat runs, with a control signal flat; the % refers to the signal ratio)
Sequence of D(2) dopamine receptor (Homo sapiens) (P14416 whole entry, looked up): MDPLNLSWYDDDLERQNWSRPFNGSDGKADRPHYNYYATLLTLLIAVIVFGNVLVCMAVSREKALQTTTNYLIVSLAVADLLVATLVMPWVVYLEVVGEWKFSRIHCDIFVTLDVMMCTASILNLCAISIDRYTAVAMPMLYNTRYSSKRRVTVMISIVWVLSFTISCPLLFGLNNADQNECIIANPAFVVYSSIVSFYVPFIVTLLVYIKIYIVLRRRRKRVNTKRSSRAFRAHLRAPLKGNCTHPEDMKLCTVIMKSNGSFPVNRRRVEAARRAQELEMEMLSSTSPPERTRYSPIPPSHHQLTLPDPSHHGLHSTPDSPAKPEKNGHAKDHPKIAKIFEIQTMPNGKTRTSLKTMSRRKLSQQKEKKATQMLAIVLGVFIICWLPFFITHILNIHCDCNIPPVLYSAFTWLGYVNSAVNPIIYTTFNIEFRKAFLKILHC
Procedure, shortened: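 Antagonist mode in DRD2-HEK293 cells: after compound addition with 0.1 mM Ro20-1724, cells received quinpirole (12 nM) and NKH477 (200 nM) for 30 min at room temperature; HTRF cAMP read after 1 h detection.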

[19] = molecular target: D(2) dopamine receptor (Homo sapiens) (UniProt P14416); assay: Dopamine D2 receptor (DRD2) small molecule agonists, cell-based qHTS assay (AID 1963594); note: nearly all actives have a fitted effect of over 35% in size
Procedure, shortened: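 cAMP accumulation in DRD2-HEK293 cells measured by HTRF after 1 h detection; compounds added 10 min before NKH477 (200nM […]) forskolin-analogue stimulation, 30 min at room temperature, with Ro20-1724 present at 0.1 mM final.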

[20] = molecular target: 5-hydroxytryptamine receptor 2A (Homo sapiens) (UniProt P28223); assay: 5-hydroxytryptamine receptor 2A (HTR2A) small molecule agonists, cell-based qHTS assay (AID 1963587); note: nearly all actives have a fitted effect of over 30% in size
Procedure, shortened: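 Kinetic calcium-flux fluorescence (2 min, 1 sec intervals) after compound addition in agonist mode. HTR2A-CHO cells were cultured 18 h, then dye-loaded 1 h at 37 C.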

Row | Compound | Potency [1] | Potency [2] | Potency [3] | outcome [4] | outcome [5] | Potency [6] | Potency [7] | Potency [8] | Potency [9] | Potency [10] | Potency [11] | Potency [12] | Potency [13] | Potency [14] | Potency [15] | Potency [16] | Potency [17] | Potency [18] | Potency [19] | Potency [20]
1 | C=C(C)CCCC(C)CCO (stereo unspecified) | inactive | inactive | inactive | inactive | inactive | inactive | inactive | inactive | inactive | inactive | inactive | inactive | inactive | inactive | inactive | inactive | inactive | inactive | – | –
2 | CCCCCN(CCCOC)C(=O)C(CCC(=O)O)NC(=O)c1ccc(Cl)c(Cl)c1 (stereo unspecified) | inactive | inactive | inactive | inactive | inactive | inactive | inactive | inactive | inactive | inactive | inactive | inactive | inactive | inactive | – | – | inactive | – | inactive | –
3 | COc1cc2c(cc1OC)-c1cc3ccc(OC)c(OC)c3c[n+]1CC2 | inactive | inactive | inactive | inactive | inactive | inactive | inactive | inactive | inactive | inactive | inactive | – | inactive | inactive | – | – | – | – | – | inactive
4 | CC(=O)C1C(=O)C=C(C)OC1=O (stereo unspecified) | inactive | inactive | inactive | inactive | inactive | inactive | inactive | inactive | inactive | inactive | inactive | inactive | inactive | inactive | inactive | inactive | inactive | – | inactive | –
5 | Clc1nnc(Cl)c2ccccc12 | inactive | 6.08 µM (active) | inactive | inactive | inactive | inactive | inactive | inactive | inactive | inactive | inactive | inactive | inactive | inactive | – | inactive | inactive | inactive | inactive | –
6 | OCCN1CN(CCO)CN(CCO)C1 | inactive | inactive | inactive | inactive | inactive | inactive | inactive | inactive | inactive | inactive | inactive | inactive | inactive | inactive | – | – | inactive | inactive | inactive | –
7 | Cl[Si](Cl)(c1ccccc1)c1ccccc1 | inactive | inactive | inactive | inactive | inactive | inactive | inactive | inactive | inactive | inactive | inactive | inactive | inactive | – | – | inactive | inactive | inactive | inactive | –
8 | O=C(O)c1cccc(O)c1 | inactive | inactive | inactive | inactive | inactive | inactive | inactive | inactive | inactive | inactive | inactive | – | inactive | inactive | inactive | inactive | inactive | – | inactive | inactive
